These results are taken from PubChem BioAssay (Tox21).

Inconclusive results are not listed. The source made the active and inactive calls. Unless noted, the call rests on the fitted dose curve; in most records, active means well fitted curve in the direction sought with a large enough effect in the repeat runs; inconclusive means weak or mixed curves; inactive means no such curve, though single readings can be large; an effect the other way counts as inactive or inconclusive.

Assay [1] is described as follows: qHTS assay to identify small molecule agonists of the RXR signaling pathway - cell viability counter screen (AID 1159529). Further: nearly all actives have a fitted effect of over 50% in size. Further: potency means the concentration at half of the fitted maximal effect. An outline of the steps:
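Compounds dissolved in DMSO were pinned onto HEK 293T cells carrying a beta-lactamase reporter under RXR-alpha control and incubated 16 hr. Cytotoxicity was then quantified by CellTiter-Glo luminescence.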

Assay [2] can be described thus: qHTS assay to identify small molecule antagonists of the retinoid acid receptor (RAR) signaling pathway - cell viability counter screen (AID 1159551). Further: nearly all actives have a fitted effect of over 35% in size. Further: potency means the concentration at half of the fitted maximal effect. An outline of the steps:
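C3RL4 cells were seeded overnight at 37 C, then treated with compounds plus 1 uM (final) retinol for 6 h at 37 C. Viability was read as ATP by CellTiter-Glo luminescence after 30 min at room temperature.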

Assay [3] in a line: qHTS assay to identify small molecule agonists of the retinoic acid receptor (RAR) signaling pathway (AID 1159553). An outline of the steps: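 C3RL4 cells carrying a RARE luciferase reporter were plated overnight at 37 C, then exposed to compounds in DMSO for 6 hr at 37 C and 5% CO2. Luminescence was read 30 min after luciferase reagent addition at room temperature.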
The nature of assay [4]: qHTS assay to identify small molecule antagonists of the estrogen related receptor (ERR) signaling pathway from Tox21 library - cell viability counter screen (AID 1224834). Further: nearly all actives have a fitted effect of over 30% in size. Further: potency means the concentration at half of the fitted maximal effect. The method in brief:
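ERR reporter cells were plated 6 h before compound addition, then exposed to test compounds in DMSO for 17.5 h at 37 C. Viability was read as CellTiter-Fluor fluorescence after a 30-minute incubation at 37 C.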

Assay [5] addresses Luciferin 4-monooxygenase (Photinus pyralis) (UniProt P08659). The experiment in a line: qHTS assay to identify small molecule inhibitors of firefly luciferase (AID 1224835). Further: nearly all actives have a fitted effect of over 25% in size. Further: potency means the concentration at half of the fitted maximal effect. The method in brief:
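Quantitative HTS format; KM concentrations of both substrates. Purified P. pyralis FLuc activity quantified from luminescence images.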
(In general: In qHTS, concentration-response curves come from the screen itself.)

Assay [6] can be described thus: qHTS assay to identify small molecule agonists of the constitutive androstane receptor (CAR) signaling pathway - cell viability counter screen (AID 1224836). Further: nearly all actives have a fitted effect of over 45% in size. Further: potency means the concentration at half of the fitted maximal effect. An outline of the steps: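 23 h treatment, 37 C, 5% CO2. Cell line: HepG2 stably expressing hCAR with a CYP2B6-2.2kb construct. Co-treatment: PK11195, 0.75 uM final. Read-out: CellTiter-Fluor fluorescence intensity.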

The nature of assay [7]: qHTS assay to identify small molecule antagonists of the estrogen related receptor signaling pathway with the pleiotropic PPARgamma coactivator (PGC) from Tox21 10K library - cell viability counter screen (AID 1224840; active means well fitted cell-killing curve with a large enough effect in the repeat runs, not every such curve was filed as active; further: nearly all actives have a fitted effect of over 40% in size; further: potency means the concentration at half of the fitted maximal effect). The method in brief:
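PGC/ERR cells were seeded at 2,000 cells/well and left 6 hours at 37 C/5% CO2 before pin-tool addition of compounds in DMSO. After 17.5 hours at 37 C, CellTiter-Fluor was added and fluorescence read 30 minutes later.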

Assay [8] concerns the target Thyrotropin receptor (Homo sapiens) (UniProt P16473). Briefly: qHTS assay to identify small molecule agonists of the thyroid stimulating hormone receptor (TSHR) signaling pathway (AID 1224843; calls by dose curve; further: nearly all actives have a fitted effect of over 45% in size). An outline of the steps:
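Cell line HEK293 with TSHR; density 800/well. Exposure 30 min RT. Readout HTRF cAMP (cAMP-d2/anti-cAMP-cryptate), 1 h RT before reading.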

A short description of assay [9]: qHTS assay to identify small molecule antagonists of the constitutive androstane receptor (CAR) signaling pathway - cell viability counter screen (AID 1224837). Further: nearly all actives have a fitted effect of over 45% in size. Further: potency means the concentration at half of the fitted maximal effect. An outline of the steps: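 HepG2 cells stably expressing hCAR and a CYP2B6-2.2kb reporter were plated and pre-incubated 4 hr at 37 C/5% CO2, then given compounds at 15 concentrations plus 50 nM CITCO (final). After 23 hr, viability was read by CellTiter-Fluor fluorescence.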

Assay [10] concerns the target Nuclear receptor subfamily 1 group I member 3 (Homo sapiens) (UniProt Q14994). The experiment in a line: qHTS assay to identify small molecule antagonists of the constitutive androstane receptor (CAR) signaling pathway (AID 1224838). Further: nearly all actives have a fitted effect of over 40% in size. Further: potency means the concentration at half of the fitted maximal effect. An outline of the steps: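 HepG2 cells stably co-transfected with hCAR and a CYP2B6-2.2kb luciferase reporter were seeded 4 h before compound addition at 15 concentrations. Cells were stimulated with 50 nM CITCO (final) for 24 h at 37 C; luciferase luminescence was then read.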

The target is the same in assay [11]. Briefly: qHTS assay to identify small molecule agonists of the constitutive androstane receptor (CAR) signaling pathway (AID 1224839). Further: series mostly up to about 92 µM; nearly all actives have a fitted effect of over 15% in size. The method in brief: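 Compounds tested at 15 concentrations on HepG2 cells stably harbouring hCAR and CYP2B6-2.2kb reporter constructs, co-treated with PK11195 (0.75 uM final), 24 h at 37 C; luminescent reporter signal quantified.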

Assay [12] is described as follows: qHTS assay to identify small molecule antagonists of the estrogen related receptor signaling pathway with the pleiotropic PPARgamma coactivator (PGC) from Tox21 10K library (AID 1224841; call rule not given here; further: actives are mostly falling curves and most rising ones were filed inactive; nearly all actives have a fitted effect of over 50% in size; further: potency means the concentration at half of the fitted maximal effect). The method in brief: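 PGC/ERR reporter cells were seeded at 2,000 cells/well and held 6 hours at 37 C/5% CO2 before pin-tool addition of compounds in DMSO. After 18 hours at 37 C, One-Glo was added and luminescence read after 30 minutes at room temperature.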

A short description of assay [13]: qHTS assay to identify small molecule agonists of the estrogen related receptor signaling pathway with the pleiotropic PPARgamma coactivator (PGC) from Tox21 10K library (AID 1224842). Further: nearly all actives have a fitted effect of over 15% in size. The method in brief:
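PGC/ERR reporter cells (NTP line) were seeded 2,000 per well, rested 6 h at 37 C/5% CO2, then pin-dosed with compounds in DMSO for 18 h at 37 C; luciferase read by One-Glo luminescence after 30 min at room temperature.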

Assay [14] is described as follows: qHTS assay to identify small molecule antagonists of the estrogen related receptor (ERR) signaling pathway - cell viability counter screen (AID 1224818).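 Further: series mostly up to about 46 µM; viability measured after 17.5 h of compound exposure.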 The method in brief:
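ERR reporter cells plated 6 h at 37 C/5% CO2, then compounds in DMSO pin-transferred and incubated 17.5 h at 37 C. Viability read as CellTiter-Fluor fluorescence after 30 min at 37 C.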

A short description of assay [15]: qHTS assay to identify small molecule antagonists of the estrogen related receptor (ERR) signaling pathway (AID 1224819;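 further: luminescence from an ERR-driven luciferase reporter measured with One-Glo reagent; series mostly up to about 46 µM; nearly all actives have a fitted effect of over 50% in size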). The method in brief:
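ERR reporter cells were plated at 2,000 cells/well and left 6 h at 37 C/5% CO2 before pin-tool transfer of compounds in DMSO. After 18 h at 37 C, One-Glo was added and luminescence was read 30 min later at room temperature.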

Assay [16] is described as follows: qHTS assay to identify small molecule agonists of the estrogen related receptor (ERR) signaling pathway (AID 1224820). An outline of the steps: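 Cells: ERR line from NTP, 2,000/well. Pre-incubation 6 h, 37 C/5% CO2. Compound (DMSO) pin transfer, 18 h 37 C. One-Glo, 30 min RT, luminescence.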
Assay [17] concerns estrogen-related receptor alpha (ERRalpha) with PGC-1alpha coactivator, human. The experiment in a line: qHTS assay to identify small molecule antagonists of the estrogen related receptor signaling pathway with the pleiotropic PPARgamma coactivator (PGC) (AID 1224821; calls by dose curve;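 further: series mostly up to about 46 µM; lower luminescence signal means antagonism of PGC/ERR signalling; nearly all actives have a fitted effect of over 50% in size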). The method in brief:
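Luminescent read-out (One-Glo, 30 min at room temperature) following 18 h treatment of PGC/ERR cells at 37 C with compounds delivered in DMSO. Cells had settled 6 h at 37 C/5% CO2 before dosing.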

The nature of assay [18]: qHTS assay to identify small molecule antagonists of the estrogen related receptor signaling pathway with the pleiotropic PPARgamma coactivator (PGC) cell viability counter screen (AID 1224822; further: series mostly up to about 46 µM). An outline of the steps: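 PGC/ERR cells were seeded at 2,000 cells/well, rested 6 h at 37 C/5% CO2, then given compounds in DMSO by pin tool and incubated 17.5 h at 37 C. Viability came from CellTiter-Fluor fluorescence after 30 min.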

Assay [19] is described as follows: qHTS assay to identify small molecule agonists of the estrogen related receptor signaling pathway with the pleiotropic PPARgamma coactivator (PGC) (AID 1224823). An outline of the steps:
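Steps: plate PGC/ERR cells at 2,000 cells/well; incubate 6 h, 37 C/5% CO2; pin-transfer compounds (DMSO); incubate 18 h, 37 C; add One-Glo; 30 min RT; read luminescence.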

Chain of Luciferin 4-monooxygenase (Photinus pyralis) (P08659 whole entry, looked up): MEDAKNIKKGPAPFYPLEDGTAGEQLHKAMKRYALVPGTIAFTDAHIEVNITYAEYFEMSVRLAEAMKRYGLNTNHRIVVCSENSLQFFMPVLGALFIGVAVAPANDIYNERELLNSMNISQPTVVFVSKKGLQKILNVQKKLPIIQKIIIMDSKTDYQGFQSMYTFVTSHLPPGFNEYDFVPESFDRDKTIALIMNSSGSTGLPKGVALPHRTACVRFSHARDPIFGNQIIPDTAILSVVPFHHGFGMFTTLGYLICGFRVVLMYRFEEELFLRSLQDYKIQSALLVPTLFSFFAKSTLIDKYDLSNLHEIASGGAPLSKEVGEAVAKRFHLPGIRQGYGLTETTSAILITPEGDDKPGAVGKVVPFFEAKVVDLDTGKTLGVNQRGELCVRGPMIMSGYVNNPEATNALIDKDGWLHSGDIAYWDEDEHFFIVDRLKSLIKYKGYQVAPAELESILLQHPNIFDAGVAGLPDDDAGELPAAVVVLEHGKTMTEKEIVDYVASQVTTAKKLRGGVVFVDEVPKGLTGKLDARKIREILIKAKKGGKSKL
Chain of Nuclear receptor subfamily 1 group I member 3 (Homo sapiens) (Q14994 whole entry, looked up): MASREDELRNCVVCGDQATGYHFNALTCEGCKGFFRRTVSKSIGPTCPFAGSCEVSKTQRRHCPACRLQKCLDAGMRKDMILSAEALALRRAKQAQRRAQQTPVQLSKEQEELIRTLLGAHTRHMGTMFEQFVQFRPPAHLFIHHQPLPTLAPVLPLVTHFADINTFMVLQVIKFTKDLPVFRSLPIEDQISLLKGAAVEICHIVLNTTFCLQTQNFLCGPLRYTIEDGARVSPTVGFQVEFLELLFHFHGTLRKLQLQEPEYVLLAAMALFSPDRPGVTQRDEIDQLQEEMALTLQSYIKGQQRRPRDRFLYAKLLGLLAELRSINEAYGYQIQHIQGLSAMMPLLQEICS
Chain of Thyrotropin receptor (Homo sapiens) (P16473 whole entry, looked up): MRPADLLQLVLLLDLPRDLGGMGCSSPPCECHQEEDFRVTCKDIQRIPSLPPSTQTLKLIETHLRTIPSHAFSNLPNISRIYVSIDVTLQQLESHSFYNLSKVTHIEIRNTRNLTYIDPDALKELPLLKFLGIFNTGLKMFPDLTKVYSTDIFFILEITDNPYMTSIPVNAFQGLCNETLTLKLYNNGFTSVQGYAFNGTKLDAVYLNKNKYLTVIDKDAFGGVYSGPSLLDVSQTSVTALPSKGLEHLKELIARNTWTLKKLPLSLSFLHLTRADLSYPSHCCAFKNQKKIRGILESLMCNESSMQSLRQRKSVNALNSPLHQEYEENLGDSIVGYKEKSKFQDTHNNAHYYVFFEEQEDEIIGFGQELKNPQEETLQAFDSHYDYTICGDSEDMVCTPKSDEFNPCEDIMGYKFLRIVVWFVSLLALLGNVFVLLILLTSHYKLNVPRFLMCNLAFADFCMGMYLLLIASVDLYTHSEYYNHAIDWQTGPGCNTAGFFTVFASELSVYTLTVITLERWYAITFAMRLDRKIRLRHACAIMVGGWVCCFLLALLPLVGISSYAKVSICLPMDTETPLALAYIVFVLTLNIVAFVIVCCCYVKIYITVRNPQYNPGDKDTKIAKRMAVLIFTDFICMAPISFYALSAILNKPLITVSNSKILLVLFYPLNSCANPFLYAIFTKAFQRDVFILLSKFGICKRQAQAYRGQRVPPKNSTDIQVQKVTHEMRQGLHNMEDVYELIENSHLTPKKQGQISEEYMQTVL

On to `Clc1ccc(CSC(Cn2ccnc2)c2ccc(Cl)cc2Cl)cc1` (stereo unspecified), for which the Potency in assay [1] was 26.8 µM (active); in assay [4], 15 µM (active); in assay [7] it was 29.8 µM (active). In addition, the Potency entry in assay [2], in assay [3], in assay [5], in assay [6] and in [8] was “inactive” each time.
Turning to `CC(Cc1ccc(C(C)(C)C)cc1)CN1C[C@@H](C)O[C@@H](C)C1` (stereo partly specified), the Potency result in [1], in [2], in assay [4], in [5], in [6] and in assay [9] was “inactive” in each case. Moreover, the Potency result in [10], in assay [11], in [7], in [12] and in assay [13] was “inactive” in each case.
As to `[Hg+2].[I-].[I-]`, the Potency was 3.89 µM (active) in assay [1]; 10.9 µM (active) in assay [2]; 6.86 µM (active) in assay [4]; 4.48 µM (active) in [5]; 34.4 µM (active) in assay [6]; 30.6 µM (active) in assay [9]. Also, the Potency in [10] is 30.6 µM (active); in assay [7], 4.33 µM (active). The Potency result in assay [11] is “inactive”.
`CN(C)S(=O)(=O)N(SC(F)(Cl)Cl)c1ccccc1`: the Potency was 21.9 µM (active) in [1]; 48.6 µM (active) in assay [2]; 30.6 µM (active) in assay [4]; 35.6 µM (active) in assay [5]; 30.6 µM (active) in assay [6]; 27.3 µM (active) in [9]. The Potency in [10] is 21.7 µM (active); in assay [7], 24.3 µM (active). Besides, in [11], the Potency entry is “inactive”.
For the compound `C=CC(=O)N(C)C`, the Potency entry in assay [1], in assay [2], in assay [4], in [5], in [6] and in [9] was “inactive” throughout. For the same compound, the Potency result in assay [7], in assay [13] and in assay [8] was “inactive” throughout. Besides, in [12], the Potency was 27.3 µM (active).
Turning to `CS(=O)(=O)c1ccc(C(=O)C2C(=O)CCCC2=O)c([N+](=O)[O-])c1`, the Potency entry in assay [1], in [2], in assay [15], in assay [17], in assay [18] and in [4] was “inactive” throughout. Besides, the Potency result in [5], in assay [6], in assay [9], in [10], in assay [11] and in assay [7] was “inactive” each time. Besides, the result in assay [14], in [16] and in assay [19] was inactive. Besides, the Potency in assay [12] is 31.2 µM (active).
On to `C1CCC2CCCCC2C1` (stereo unspecified), for which the Potency result in [1], in assay [2], in assay [4], in assay [5], in [6] and in assay [9] was “inactive” throughout. Moreover, the Potency entry in [10], in [11], in assay [12] and in assay [13] was “inactive” throughout.
With `Cc1cc(Cl)ccc1O[C@H](C)C(=O)O`, the Potency result in [1], in assay [2], in [4], in [5], in [6] and in [9] was “inactive” throughout. In addition, the Potency entry in [11] and in [7] was “inactive” in each case.
